Rows were chosen to be rich in hits. Some 9.4% of all compounds tested hit in one or more screens of this group.
IMPase inh: membrane-permeable compound that blocks inositol monophosphatase; P97697; CHO-M1 cells, IP1 accumulation, HTRF TR-FRET ratio; inhibition (IP1 accumulation), % at 46.1 µM; 120,000 tested, under 10 active; AID 901; active means well fitted curve in the direction sought with a large enough effect in the signal ratio, not every such curve was filed as active; inconclusive means small, poorly fitted or top-dose-only effect, or a change in a side signal; inactive means no such curve, though single readings can be large or run the other way; the % refers to the signal ratio;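 further: cells stimulated with carbachol in lithium chloride buffer; plate controls were DMSO basal wells for no effect and reference inhibitor wells for full effect; higher means more IMPase inhibition seen as more IP1 and lower FRET ratio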
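CHO-M1, 2000 cells/well, cultured 16–30 h; cpd up to 46 uM; carbachol (50 uM solution, stimulation buffer w/ 50 mM LiCl, pH 7.4), 30 min 37C; IP-One TR-FRET, 10 min RT; Ex 320/Em 665, 620; Hill-fit AC50.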
ALDH1A1 block: inhibitors of human aldehyde dehydrogenase 1A1. AID 1030. Purified ALDH1A1, NADH fluorescence, propionaldehyde substrate. 220,000 compounds, 7.3% hits. P00352. Potency, µM (highest dose often 75.3 µM), without a hit: top-dose activity, negative = inhibition, usual class: inhibitors; active means well fitted inhibition curve with a large enough effect, not every such curve was filed as active; inconclusive means small, poorly fitted or top-dose-only effect, or another doubt; inactive means no such curve, though single readings can be large or run the other way;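 further: potency means the concentration at half of the fitted maximal effect; plate controls were no enzyme wells and a reference inhibitor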
Target sequence (P00352 whole entry, looked up): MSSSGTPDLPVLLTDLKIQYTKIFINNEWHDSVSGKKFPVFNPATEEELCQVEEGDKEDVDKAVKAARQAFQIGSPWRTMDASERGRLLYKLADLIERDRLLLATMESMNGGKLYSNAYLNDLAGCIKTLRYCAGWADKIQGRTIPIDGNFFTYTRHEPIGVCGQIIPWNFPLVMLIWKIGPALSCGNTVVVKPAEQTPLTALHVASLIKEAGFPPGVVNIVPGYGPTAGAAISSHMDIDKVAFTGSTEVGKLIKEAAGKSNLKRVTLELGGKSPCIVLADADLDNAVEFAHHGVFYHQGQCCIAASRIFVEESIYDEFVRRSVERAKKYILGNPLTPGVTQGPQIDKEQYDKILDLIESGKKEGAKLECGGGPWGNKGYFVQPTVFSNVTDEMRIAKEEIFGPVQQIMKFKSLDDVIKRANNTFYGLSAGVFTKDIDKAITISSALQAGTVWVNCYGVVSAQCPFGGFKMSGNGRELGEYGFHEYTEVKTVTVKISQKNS
IMPase Li cell: IMPase inhibition in cells with lithium potentiation | CHO-M1 cells, IP1 TR-FRET (IP-One), carbachol + lithium | Potency, µM (top dose mostly 59.4 µM), without a hit: top-dose activity, negative = IMPase inhibition, hits mostly inhibitors | 210,000 compounds, 0.35% hits;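 further: IP1 builds up when IMPase is blocked and the TR-FRET signal falls; potency means the concentration at half of the fitted maximal effect; plate controls were basal vehicle for no effect and high inhibitor control for full effect; nearly all actives have a fitted effect of over 50% in size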
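CHO cells stably expressing M1 receptor (2000/well) were cultured 16–30 h, then exposed to compounds with a small lithium addition for 30 min at 37C. IP1 was measured by TR-FRET competition; AC50 from Hill fits.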
HPGD block: blocks human HPGD enzyme activity. purified HPGD, NADH fluorescence kinetic, PGE2 substrate. Potency, µM, inactives show top-dose activity change, negative = inhibition, hits mostly inhibitors. 150,000 compounds, 4.3% hits. AID 894; active means well fitted inhibition curve with a large enough effect, not every such curve was filed as active; inconclusive means small, poorly fitted or top-dose-only effect, or another doubt; inactive means no such curve, though single readings can be large or run the other way; further: potency means the concentration at half of the fitted maximal effect; on the % scale 0 is the no-effect control and ±100 the full control effect
Target sequence (P15428 whole entry, looked up): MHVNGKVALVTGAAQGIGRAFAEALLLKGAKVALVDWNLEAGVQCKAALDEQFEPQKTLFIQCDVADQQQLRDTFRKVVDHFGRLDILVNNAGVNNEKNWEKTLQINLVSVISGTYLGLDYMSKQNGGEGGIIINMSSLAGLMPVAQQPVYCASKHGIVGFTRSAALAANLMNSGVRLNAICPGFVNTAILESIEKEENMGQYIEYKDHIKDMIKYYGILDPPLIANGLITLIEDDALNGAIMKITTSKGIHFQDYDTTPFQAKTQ
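NADH formation kinetics: reaction with 30 uM PGE2 and 1 mM NAD+ (final), 20 nM enzyme, Tris-HCl pH 8 with Tween 20, after 15 min compound preincubation at room temperature. Fluorescence change, last versus first of five reads.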
HTT cytoprotect: cytoprotection in Huntington HTT-Q103 PC12 cell model; PC12 HTT-Q103 induced, cytoprotection, ATP luminescence, 40 h; Potency, µM (titrated, usually from 56.4 µM), inactives show cytoprotection (ATP increase), usual class: activators; 230,000 compounds, 0.14% hits; AID 1471; further: potency means the concentration at half of the fitted maximal effect; % of control where 0% means no effect; nearly all actives have a fitted effect of over 45% in size
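Quantitative HTS on tebufenozide-induced (100 nM) PC12 cells expressing HTTQ103 exon 1–GFP; compounds tested as a concentration series; survival measured via cellular ATP.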
HTT aggregate: reduces HttQ103-GFP aggregates in PC12 cells. Potency, µM (highest dose often 46.1 µM), without a hit: top-dose activity change, negative = inhibition, hits mostly inhibitors. 220,000 compounds, 1.1% hits. PC12 HttQ103-GFP aggregates, Acumen cytometry, 40 h; further: potency means the concentration at half of the fitted maximal effect; on the % scale 0 is the no-effect control and ±100 the full control effect; nearly all actives have a fitted effect of over 60% in size
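PC12 cells stably carrying ecdysone-inducible HTT exon 1 Q103–GFP were induced with tebufenozide (100 nM final) and treated with library compounds in titration. GFP aggregates in lysates were counted by laser scanning cytometry.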
* marks the source's active call; other numbers are inactive results; ? = inconclusive; · = not tested or not shown; [ ] = dose if it differs, or a comment. Unless noted, the call rests on the fitted dose curve; in most records, active means well fitted curve in the direction sought with a large enough effect; inconclusive means small, poorly fitted or top-dose-only effect, or another doubt; inactive means no such curve, though single readings can be large; an effect the other way counts as inactive or inconclusive.

SMILES	IMPase inh	ALDH1A1 block	IMPase Li cell	HPGD block	HTT cytoprotect	HTT aggregate
CC(/C=C/c1ccco1)=N\NC(=O)CNc1ccc2ccccc2c1	·	7.9µM*	25%	·	-27%	-2%
COc1c2c(c(C(=O)/C=C/C(C)=C/c3ccccc3)c3c1OCO3)CCN(C)C2	·	12%	15%	-2%	23%	·
O=C(CCCCCn1c(=S)[nH]c2ccc(N3CCOCC3)cc2c1=O)NCc1ccc(Cl)cc1	·	?	11µM*	·	7%[10 µM]	14%[9.22 µM]
Cc1ccc(C(=O)Nc2nnc(NC(=S)Nc3ccccc3)s2)cc1	·	22µM*	2%	·	-30%[10 µM]	-9%[9.22 µM]
CCN1C(=O)CSc2ccc(C(=O)NCc3ccccc3OC)cc21	10	10µM*	14%[38.3 µM]	-15%	5%	-20%
O=C(/C=C/c1ccccc1)NCCCNC(=O)/C=C/c1ccccc1	·	-4%	9%	·	-17%[10 µM]	1%
O=C(Nc1ccc(-c2noc(CCc3ccccc3)n2)cc1)c1ccco1	2	?	25%[38.3 µM]	25µM*	-39%[10 µM]	-34%
CC1CCc2c(sc3nc(CN4CCOCC4)nc(Sc4ccccc4)c23)C1 (configuration not stated)	·	25µM*	4%	-6%	-3%[10 µM]	30%
Cc1ccc(S(=O)(=O)Oc2ccc(/C=C(/NC(=O)c3ccccc3)C(=O)NC(C)C(=O)O)cc2)cc1 (configuration not stated)	·	4µM*	-1%	·	-5%[10 µM]	-10%[9.22 µM]
Cc1ccc(Nc2nnns2)cc1	4	2.5µM*	18%[38.3 µM]	22µM*	-25%	7%
N#CCCn1c(=O)c(-c2cccs2)nc2cnc(Oc3ccccc3)nc21	·	?	?	?	20%	·
CC(=O)NCCNc1nc(-c2cccc(C#N)c2)nc2ccccc12	·	-8%	3%	·	-13%	·
CN(C)c1ccc(/C=C/C(=O)c2cccc(Br)c2)cc1	-4	7.1µM*	-18%[38.3 µM]	-29%	4%	1%
CC(C)c1ccc(S(=O)(=O)Nc2cc3c(cc2NCc2ccccc2)n(C)c(=O)n3C)cc1	-2	·	·	·	·	·
N#CC(c1ccccn1)(c1ncc(C(F)(F)F)cc1Cl)N1CCOCC1 (configuration not stated)	-7	8%	-14%[38.3 µM]	-10%	13%	5%
CN1CCc2nc(SCC(=O)Nc3ccc(OC(F)(F)F)cc3)c(C#N)c(-c3cccs3)c2C1	·	3.2µM*	3%	-24%	·	4%
Cc1c(C(=O)O)nc(/C=C\C(=O)O)[nH]c1=O	·	20%[13.5 µM]	-1%	-5%	-10%[10 µM]	·
Cc1oc2c(cc(NS(=O)(=O)c3ccc(F)cc3)c3ccccc32)c1C(=O)OCc1ccccc1	-4	·	·	·	·	·
O=C(c1ccc(Cl)cc1Cl)c1ncc(C(F)(F)F)cc1Cl	2	10%	-3%[38.3 µM]	-19%	0%	-4%
CCOc1ccc(Nc2nc(NCC3CCCO3)c3ccccc3n2)cc1 (configuration not stated)	·	?	15%	·	-35%	14µM*
Cc1cc(=O)n(-c2ccc(O)cc2)[nH]1	9	0.79µM*	-1%[38.3 µM]	-9%	-44%	?
CSc1ccccc1C(=O)N1CCN(c2cccc(Cl)c2)CC1	·	-1%	13%	·	-57%	?
CN(C)S(=O)(=O)c1cccc(NC(=O)c2ccncc2)c1	·	2%	1%	0%	13%[10 µM]	-2%
C=CCn1c(SCc2nc(N)nc(N3CCCCC3)n2)nnc1-c1ccco1	-8	22µM*	-5%[38.3 µM]	16µM*	-19%	14%
CCOC(=O)c1ccc(N2CCCCC2)c(NS(=O)(=O)c2cccc(C(F)(F)F)c2)c1	·	·	·	·	-2%[10 µM]	9%[9.22 µM]
SMILES	IMPase inh	ALDH1A1 block	IMPase Li cell	HPGD block	HTT cytoprotect	HTT aggregate
COc1ccc(N(C(=O)c2ccc(OC)c(OC)c2)S(=O)(=O)c2ccc(Cl)cc2)cc1	6	·	·	·	·	·
CCOC(=O)N/N=C1/C[C@@H](O)[C@@H](O)[C@@H]2[C@@H]3C(=O)N(c4cccc(Oc5ccccc5)c4)C(=O)[C@H]3CC[C@@H]12	·	22%[13.5 µM]	·	·	-66%[10 µM]	·
CC1CCc2c(sc(NC(=O)c3ccc(Cn4cc([N+](=O)[O-])cn4)o3)c2C#N)C1 (configuration not stated)	-2	25µM*	-4%[38.3 µM]	-22%	-29%	-11%
O=C(CC(Nc1ccccc1Cl)C(=O)OCC(=O)c1cccs1)c1ccccc1 (configuration not stated)	12	25µM*	8%[38.3 µM]	-20%	-24%	0%
CCN(CC)C(=O)C1CCC(CNS(=O)(=O)c2cccc3cccnc23)CC1 (configuration not stated)	-3	?	1%	7.9µM*	-3%	-23%
S=C(NCc1ccncc1)Nc1cccc(Cl)c1	·	-2%	-5%	-1%	32%[10 µM]	2%
O=C(NCc1ccccc1)c1cc(-c2ccncc2)nc2ccc(S(=O)(=O)N3CCOCC3)cc12	·	0.79µM*	-4%	-22%	·	12%
CC1OC(OC2CCC3(C)C(CCC4C3CC(O)C3(C)C(C5=CC(=O)OC5)CCC43O)C2)CC(O)C1OC1CC(O)C(OC2CC(O)C(OC3OC(CO)C(O)C(O)C3O)C(C)O2)C(C)O1 (configuration not stated)	·	5%	5%	-5%	18%	-10%
O=C(C1CCC1)N1CCc2cc(S(=O)(=O)NC3CCCC3)ccc21	5	-9%	-14%[38.3 µM]	10µM*	-15%	?
Cc1nc(N2CCOCC2)c2nc(-c3ccccc3)n(CCN3CCCC3)c2n1	·	?	-3%	?	1%	·
Cc1cccc(-c2n[nH]c(=S)n2Cc2ccccc2)c1	2	?	15%	?	-3%[10 µM]	9%
CCn1cc(C2=NOC(C(=O)Nc3cccc(C(C)=O)c3)C2)c(C)n1 (configuration not stated)	1	3%	6%[38.3 µM]	-11%	8%[10 µM]	0.79µM*
c1ncc(-c2ccoc2)c(NC2CC2)n1	·	?	-3%	·	-1%	·
COc1ccc(CCNC(=O)CSc2nnnn2-c2ccccc2)cc1	2	1.6µM*	2%[38.3 µM]	-5%	1%	-4%[9.22 µM]
CC(C)Cn1nnnc1S(=O)(=O)CC#N	·	-4%	4%	-9%	7%	·
COc1ccc(O[C@H]2C=C[C@@H](c3ccccc3)O[C@H]2COC(=O)N2CCCCC2)cc1	·	?	·	·	-30%[10 µM]	·
O=C1NC2(CCCc3ccccc32)C(=O)N1Cc1nnc(-c2ccccc2Br)o1 (configuration not stated)	3	?	-7%[38.3 µM]	-28%	-8%[10 µM]	-25%
CS(=O)(=O)Oc1ccc2c(c1)O/C(=C\c1cccnc1)C2=O	·	11µM*	·	·	32%[10 µM]	-4%[9.22 µM]
